Several values for one entry are separate records, joined by “and”; a condition that tells them apart may be missing. Equal entries are not always repeated. The whole screen tested about 220,000 compounds, of which about 16,000 (7.3%) were called active. Another 25% or so got no clear call; they are omitted. Calls follow the shape of the dose curve; as a rule, active = well fitted inhibition curve with a large enough effect (not every such curve was filed as active); inconclusive = small, poorly fitted or top-dose-only effect, or another doubt; inactive = no such curve, though single readings can be large or run the other way. Shown is part of a subset that was picked to be rich in actives. The source holds several records for some structures; these can differ, active in one and inactive in another.
biological target: Aldehyde dehydrogenase 1A1 (Homo sapiens) (UniProt P00352); assay: qHTS Assay for Inhibitors of Aldehyde Dehydrogenase 1 (ALDH1A1); conditions: Purified ALDH1A1, NADH fluorescence, propionaldehyde substrate; series mostly up to 75.3 µM; activity, negative = inhibition: at the top concentration;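 as to activity, negative = inhibition: plate controls were no enzyme wells and a reference inhibitor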
Potency is read from the fitted curve at half-maximal effect.

Aldehyde dehydrogenase 1A1 (Homo sapiens), sequence (P00352 whole entry, looked up): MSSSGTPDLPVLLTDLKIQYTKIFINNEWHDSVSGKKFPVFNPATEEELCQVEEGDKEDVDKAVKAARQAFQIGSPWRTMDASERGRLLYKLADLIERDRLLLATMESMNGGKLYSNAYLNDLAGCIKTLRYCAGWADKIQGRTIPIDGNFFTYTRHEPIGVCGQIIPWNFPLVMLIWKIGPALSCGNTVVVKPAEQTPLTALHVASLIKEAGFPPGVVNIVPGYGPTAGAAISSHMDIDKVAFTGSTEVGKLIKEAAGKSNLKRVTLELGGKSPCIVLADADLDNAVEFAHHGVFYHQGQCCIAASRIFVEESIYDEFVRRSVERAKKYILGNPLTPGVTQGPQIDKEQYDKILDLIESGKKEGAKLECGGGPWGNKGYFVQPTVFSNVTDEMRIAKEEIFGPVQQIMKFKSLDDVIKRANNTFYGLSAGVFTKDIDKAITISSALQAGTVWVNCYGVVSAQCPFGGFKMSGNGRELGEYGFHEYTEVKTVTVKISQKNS

Compound | Potency | activity, negative = inhibition
O=C(COC(=O)Cc1ccccc1)Nc1ccc(F)cc1 |  | 8.73% (inactive)
CC(C)(O)/C=C\C(=O)[C@](C)(O)[C@H]1[C@H](O)C[C@]2(C)[C@@H]3CC=C4[C@@H](C=C(O)C(=O)C4(C)C)[C@]3(C)C(=O)C[C@@]12C |  | 8.67% [at 13.5 µM] (inactive)
C=CCN(CC=C)C(=O)Nc1ccc(OCC)cc1 |  | 2.89% (inactive)
CCN1CCN(c2ccc([N+](=O)[O-])cc2C#N)CC1 |  | 5.93% (inactive)
O=NO | inactive and 11.2 µM (active) | 
Cc1cccc2c3c(ccc12)C1=C(C(=O)C3=O)C(C)CO1 (stereo not given) | 17.8 µM (active) | 
BrC1C(Br)C(Br)C(Br)C(Br)C1Br (stereo not given) | 20 µM (active) | 
Cc1ccc2c(c1)=C/C(=C\c1c(O)[nH]c(=O)[nH]c1=O)C(=O)N=2 | 1.58 µM (active) | 
Cc1ccccc1N1C(=O)NC(=O)/C(=C\c2cc(C)n(C)c2C)C1=O |  | -4.17% (inactive)
OC(Cn1c2ccccc2c2ccccc21)C[n+]1ccccc1 (stereo not given) |  | 8.11% (inactive)
COP(=O)(NS(=O)(=O)c1ccccc1)OC |  | 10.1% (inactive)
O=C(O)CCn1cc(C=C2C(=O)NC(=S)NC2=O)c(-c2cccc(Br)c2)n1 | 10 µM (active) | 
OC(CNC1CCCCC1)c1ccccc1 (stereo not given) |  | 13.7% (inactive)
CCCCC/C=C\C/C=C\C/C=C\C/C=C\CCCCCC(=O)NCCO | inactive and 14.1 µM (active) | 
N#CC(C#N)=Cc1cc(O)c(O)c([N+](=O)[O-])c1 | inactive and 20 µM (active) | 
CNC(=O)N(C)c1nnc(C(C)(C)C)s1 | inactive | 
CSC1=NP(=S)(SC)N(C)c2nc3n(c21)CCC3 (stereo not given) |  | -5.63% (inactive)
CCOP(=O)(OCC)C(NC(=O)c1ccc(OC)cc1)C(Cl)(Cl)Cl (stereo not given) |  | 2.96% (inactive)
O=C(CN1CCCCC1)Nc1ccc(Br)cc1C(=O)c1ccccc1Cl |  | -1.86% (inactive)
CCCCC/C=C\C/C=C\C/C=C\C=C\[C@H](CCCC(=O)O)OO | inactive | 
O=C(CCN1CCCCC1)NCC(=O)Nc1ccc(Br)cc1C(=O)c1ccccc1 |  | 1.09% (inactive)
Cc1ncsc1CCCl |  | -8% (inactive)
CC(C)N(CC#CCC1(O)c2ccccc2-c2ccccc21)C(C)C |  | 3.69% (inactive)
N[C@H](C(=O)O)c1cc(=O)[nH]o1 |  | -6.24% (inactive)
COc1ccc(CN2CCN(c3ccccc3F)CC2)c(OC)c1 |  | -7.76% (inactive)
Cc1ccc(N(C)C(=O)Oc2cccc3ccc(C)nc23)cc1 |  | 6.33% (inactive)
CC(=O)NBr |  | 5.46% (inactive)

Compound | Potency | activity, negative = inhibition
c1cncc(CNCCc2c[nH]c3ccccc23)c1 |  | -3.63% (inactive)
CCCCC#N |  | 3.32% (inactive)
Cc1ccc(-n2c(C)cc(/C=C3\C(=O)NC(=O)N(C)C3=O)c2C)cc1C | 17.8 µM (active) | 
O=C(Nc1cccc2ccccc12)N1CCC2(CC1)OCCO2 |  | -5.72% (inactive)
COc1ccccc1-n1c(O)c(C=NC2CC2)c(=O)[nH]c1=O |  | -2.25% (inactive)
COc1ccc(-c2nn(CCC#N)cc2C(=O)O)cc1 |  | 12.9% (inactive)
CCc1nnc(NS(=O)(=O)c2ccc(N=Cc3c(O)n(-c4ccccc4)c(=O)[nH]c3=O)cc2)s1 |  | -1.28% (inactive)
CCCCN1C2CCC1CC(OC(c1ccc(F)cc1)c1ccc(F)cc1)C2 (stereo not given) |  | 4.41% (inactive)
COc1cc(-n2c(=S)[nH]c3ccc(C)cc3c2=O)c(Cl)cc1Cl |  | -5.27% (inactive)
O=c1c2ccccc2nc(-c2ccc(Cl)cc2Cl)n1-c1ccncc1 |  | -6.03% (inactive)
CN1C2CC3CC1C(O3)C2O (stereo not given) |  | -0.978% (inactive)
C[C@@]12CC[C@H](O)C[C@@H]1CC[C@@H]1[C@@H]2CC[C@@]2(C)[C@@H](C3=CC(=O)OC3)[C@H](O)C[C@]12O |  | 23.8% [at 13.5 µM] (inactive)
CCOc1ccc(CN(CCCl)CCCl)cc1C(=O)OC |  | -5.9% (inactive)
CCNc1nc2[nH]c(=O)c3c(c2s1)OC(N)=C(C#N)C3c1cccs1 (stereo not given) |  | -7.74% (inactive)
CN1C2C=C(N(C(=O)c3ccc(Cl)cc3)c3ccccc3)CC1CC2 (stereo not given) |  | 6.47% (inactive)
COP(=O)(OC)C(NC(=O)c1ccc(C)cc1)C(Cl)(Cl)Cl (stereo not given) |  | 1.19% (inactive)
COc1ccccc1N=Nc1c(O)[nH]c(=S)[nH]c1=O |  | -12% (inactive)
Fc1ccc(N2CCN(Cc3ccc4c(c3)OCO4)CC2)cc1 |  | -1.2% (inactive)
Cc1ccc(-n2c(-c3ccc([N+](=O)[O-])cc3)nc3ccccc3c2=O)cc1 | 7.51 µM (active) | 
Cc1cccc(-n2c(O)c(/C=N/N3CCOCC3)c(=O)[nH]c2=S)c1 |  | 0.025% (inactive)
O=C(c1cc(S(=O)(=O)N2CCOCC2)ccc1F)N1CCC2(CC1)OCCO2 |  | -0.0979% (inactive)
C[C@@]12CC[C@H]3[C@@H](CC[C@]4(O)C[C@H](O)CC[C@@]34C=O)[C@]1(O)CC[C@@H]2C1=CC(=O)OC1 |  | 5.61% [at 20.9 µM] (inactive)
COc1ccc2c3c1OC1CC(O)C=C[C@@]31CCN(C)C2 (stereo not given in full) |  | -2.76% (inactive)
CN[C@@H]1C[C@H]2O[C@@](C)([C@@H]1OC)n1c3ccccc3c3c4c(c5c6ccccc6n2c5c31)C(=O)NC4 |  | -5.83% [at 13.5 µM] (inactive)
CN(C)C(=O)NC(O)C(Cl)(Cl)Cl (stereo not given) |  | 10.9% (inactive)
Cc1noc(C)c1CSc1nc2cc(S(=O)(=O)N3CCOCC3)ccc2o1 | 3.55 µM (active) | 
CCC(C)C(=O)O[C@@H]1C[C@@]2(C)C(c3ccoc3)OC(=O)CC23OC2(C)O[C@@]14[C@@]1(C)C(CC(=O)OC)C5(C)CC1(O)C(O)(C5OC(=O)C1(C)OC1C)C(OC(C)=O)[C@@]34O2 (stereo not given in full) |  | 2.69% (inactive)

Compound | Potency | activity, negative = inhibition
O=C1NC(=O)N(c2ccccc2)C(=O)/C1=C/c1ccc([N+](=O)[O-])s1 | 22.4 µM (active) | 
N#Cc1ccc(Cn2cc(C(=O)c3ccco3)c3ccccc32)cc1 |  | -2.02% (inactive)
c1ccc2c(c1)[I+]c1ccccc1-2 |  | -5.77% (inactive)
CC(C)(C)CC(=O)Nc1nnc(SCC(=O)NCc2cccs2)s1 | 17.8 µM (active) | 
C=CCN1CCC2(C)c3cc(O)ccc3CC1[C@@H]2C (stereo not given in full) |  | 0.265% (inactive)
Cc1cc(C=C2C(=O)NC(=O)NC2=O)c(C)n1-c1ccncc1 | 14.1 µM (active) | 
CCC1(c2ccccc2)C(=O)NC(=O)N(C)C1=O (stereo not given) |  | -2.03% (inactive)
N[C@H](Cc1o[nH]c(=O)c1Cl)C(=O)O |  | 5.09% (inactive)
C[C@]12CC[C@@H]3C(=CCc4cc(O)ccc43)[C@@H]1CCC2=O | 0.501 µM (active) | 
CC1=CC(=O)C2=C(C)C[C@H](O)[C@H]3[C@H](C)C(=O)O[C@@H]3C12 (stereo not given in full) |  | -0.9% (inactive)
CCN(CC)C(=O)c1ccc(NC(=O)c2cc(-n3cnnc3)ccc2Cl)cc1 | 25.1 µM (active) | 
CCCCCCCCc1[se]c2ccccc2c1Br |  | -6.52% (inactive)
CCOP(=O)(OCC)C(NC(=O)c1ccc(C)cc1)C(Cl)(Cl)Cl (stereo not given) |  | 0.637% (inactive)
CC(C)CCC1(CCN)C(=O)NC(=O)NC1=O |  | 0.154% [at 13.5 µM] (inactive)
CS(=N)(=O)CC[C@H](N)P(=O)(O)O (stereo not given in full) |  | 4.42% [at 13.5 µM] (inactive)
c1ccc(Cc2nn3c(Cn4cnc5ccccc54)nnc3s2)cc1 | 2.24 µM (active) | 
O=c1[nH]c(=O)n(-c2ccccc2)c(O)c1C=NC12CN3CN(CN(C3)C1)C2 |  | 4.54% (inactive)
Clc1ccc2nc3c(c(-c4ccccc4)c2c1)CNCC3 |  | 11.2% (inactive)
O=C1N=c2ccccc2=C/C1=C\c1c(O)[nH]c(=S)[nH]c1=O | 2.51 µM (active) | 
NC(=O)Nc1cccc(C(F)(F)F)c1 |  | 9.13% (inactive)
CNC(=S)N/N=C1\C2CN3CCN(C2)CC1(c1ccccc1)C3 |  | -2.12% (inactive)
O=c1c2ccccc2nc(-c2ccccc2)n1-c1ccccn1 |  | -7.99% (inactive)
Cc1ccc(NN=C2C(=O)OC(C)(C)OC2=O)c(C)c1 | 10 µM (active) | 
Cc1cccc2c(CCN)c[nH]c12 |  | 1.85% (inactive)
CC(C)c1ccc(O)c(CN2CCN(c3ccccc3)CC2)c1 | 2 µM (active) | 
Cc1nc2nc(C)c(CCC(=O)N3CCC4(CC3)OCCO4)c(C)n2n1 |  | 3.72% (inactive)
CC(Cc1cccs1)NCc1ccc(Cl)cc1 (stereo not given) |  | 9.87% (inactive)

Compound | Potency | activity, negative = inhibition
COc1ccc(C2Oc3c(I)c(OC)cc(OC)c3CC2O)cc1OC (stereo not given) |  | 9.99% (inactive)
CN1[C@@H]2CC[C@H]1CC(OC(=O)c1cc(Cl)cc(Cl)c1)C2 (stereo not given in full) |  | 4.67% (inactive)
CCN1CCN(C(=O)Cc2coc3cc(C)cc(C)c23)CC1 |  | 3.22% (inactive)
c1csc(CN2CC3(CCNCC3)C2)n1 |  | 0.181% (inactive)
CCCCC/C=C\C/C=C\C/C=C\CCCCCCC(=O)NCCO | inactive | 
O=c1[nH]c(=O)n(Cc2ccccc2)c(O)c1/C=N/Nc1c(F)c(F)c(F)c(F)c1F |  | -0.117% (inactive)
NCCc1ccc(S(=O)(=O)F)cc1 |  | 4.17% (inactive)
c1ccc(CCCCN2CCC(c3ccccc3)CC2)cc1 | inactive | 
CCN(CC)CCn1ncc2c(N)ncnc21 |  | 1.51% [at 13.5 µM] (inactive)
COc1ccc(C(=O)CC2C(=O)N(C)C(=O)N(C)C2=O)cc1 | 17.8 µM (active) | 
CC(C)(Cc1c[nH]c2ccc(Cl)cc12)NCCOc1ccccc1OCC1CC1 | inactive | 
C[C@@]1([C@@H](NP(=O)(c2ccccc2)c2ccccc2)c2ccccc2)C[C@H]1CCO | inactive | 
COc1ccc(CCn2c(O)c(C=NCCCn3ccnc3)c(=O)[nH]c2=O)cc1OC |  | 6.68% (inactive)
COC1CC(OC2CC[C@@]3(C=O)C4CC[C@]5(C)C(C6=CC(=O)OC6)CC[C@@]5(O)C4CC[C@]3(O)C2)OC(C)C1O (stereo not given in full) |  | 9.5% (inactive)
CC1=C(C(=O)Nc2ccccc2)SCCO1 |  | -8.55% (inactive)
CC(=O)O[C@H]1CC[C@@]2(C)[C@@H](CC[C@H]3[C@H]2CC(=O)[C@]2(C)[C@@H]3C[C@@H](N3CC3)[C@H]2C(C)=O)C1 |  | 6.14% [at 13.5 µM] (inactive)
OC1/C(=C/c2ccc(C(F)(F)F)cc2)N2CCC1CC2 (stereo not given) |  | 5.45% (inactive)
C[N+]1(C)CCOC(O)(c2ccc(-c3ccc(C4(O)C[N+](C)(C)CCO4)cc3)cc2)C1 (stereo not given) | inactive and 14.1 µM (active) | 
Nc1ccc(C(=O)N/N=C2/CN3CCC2CC3)cc1 |  | -2.99% (inactive)
COc1ccccc1-c1[se]c2ccccc2c1I |  | 7.96% (inactive)
CN(C)P(=S)(Nc1ccccc1)C(Cl)(Cl)Cl (stereo not given) |  | -9.21% (inactive)
N#CCCCl | inactive | 
CCCCCCN=C(CC)c1c(O)n(CCCC)c(=O)[nH]c1=O |  | -12.5% (inactive)
O=C(Nc1cccc(OC(=O)N2CCCCC2)c1)N1CCOCC1 |  | 0.604% (inactive)

From PubChem BioAssay AID1030 (National Center for Advancing Translational Sciences (NCATS), 2008)
